# The full list was thinned out, with the strongest signals kept by preference.
# B1: FaeGad (Escherichia coli) (protein)
# chain: WMTGDFNGSVDIGGSITADDYRQKWEWEVGTGLNGFGSVLNDLTNGGTKLTITVTGNKPILLGRTKEAFATPVTSGVDGIPHIAFTDYEGASVELRNPDGETEKGLTYFVLPMKNAEGTKVGSVKVNASYAGALGRGGVTSADGELMSLFAEGSHAIFYGGLPTNVKNSELKGGSAAAARTELFGSLSKNDILGQIQRVNANITSLVNVPGSFNENMAYTDGSVVSVAYALGIANGQTIEATFNQAVTTSTQWSAPLNVAITYY
# Tests used:
# Assay in all cases: glycan array binding signal (z-score within array); higher = stronger binding
# Conditions in all cases: glycan notation: IUPAC condensed, linker removed
# [1] = target: Fuc(a1-2)Gal(b1-3)GalNAc(b1-3)Gal(a1-4)Gal(b1-4)Glc
# Procedure, shortened: (§1)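 The Consortium for Functional Glycomics database supplied 3228 glycan arrays, of which those lacking an available protein sequence were dropped. The binding signal, a within-array Z-score, was averaged across arrays of the same protein sequence and across linkers. Negative scores can be read as non-binding.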
# Fuc(a1-2)GlcNAc = target: Fuc(a1-2)GlcNAc
# Procedure, shortened: as §1
# Gal(a1-6)Glc = target: Gal(a1-6)Glc
# Procedure, shortened: as §1
# [2] = target: Gal(b1-3)[Fuc(a1-4)]GlcNAc(b1-3)Gal(b1-4)[Fuc(a1-3)]GlcNAc
# Procedure, shortened: as §1
# Gal(b1-4)Glc6S = target: Gal(b1-4)Glc6S
# Procedure, shortened: as §1
# [3] = target: Gal(b1-4)GlcNAc(b1-3)Gal(b1-4)Glc
# Procedure, shortened: as §1
# Glc(a1-4)Glc = target: Glc(a1-4)Glc
# Procedure, shortened: as §1
# Glc(a1-6)Glc(a1-6)Glc = target: Glc(a1-6)Glc(a1-6)Glc
# Procedure, shortened: as §1
# Glc(b1-4)Glc = target: Glc(b1-4)Glc
# Procedure, shortened: as §1
# [4] = target: GlcNAc(a1-3)Gal(b1-4)GlcNAc
# Procedure, shortened: as §1
# [5] = target: GlcNAc(b1-4)GlcNAc(b1-4)GlcNAc
# Procedure, shortened: as §1
# [6] = target: Man(a1-2)Man(a1-2)Man(a1-6)[Man(a1-3)]Man
# Procedure, shortened: as §1
# [7] = target: Neu5Ac(a2-3)Gal(b1-4)[Fuc(a1-3)]GlcNAc
# Procedure, shortened: as §1
# [8] = target: Neu5Ac(a2-3)Gal(b1-4)[Fuc(a1-3)]GlcNAc(b1-3)Gal(b1-4)[Fuc(a1-3)]GlcNAc(b1-3)Gal(b1-4)[Fuc(a1-3)]GlcNAc
# Procedure, shortened: as §1
# Neu5Ac(a2-3)GalNAc = target: Neu5Ac(a2-3)GalNAc
# Procedure, shortened: as §1
# [9] = target: Neu5Ac(a2-6)Gal(b1-4)GlcNAc(b1-3)Gal(b1-4)GlcNAc
# Procedure, shortened: as §1
# [10] = target: Neu5Ac(a2-6)Gal(b1-4)GlcNAc(b1-3)Gal(b1-4)[Fuc(a1-3)]GlcNAc(b1-3)Gal(b1-4)[Fuc(a1-3)]GlcNAc
# Procedure, shortened: as §1
# [11] = target: Neu5Ac(a2-8)Neu5Ac(a2-8)Neu5Ac
# Procedure, shortened: as §1
binder,measurement,setting,value
B1,glycan array binding signal (z-score),[1],-0.404
same,glycan array binding signal (z-score),Fuc(a1-2)GlcNAc,-0.247
same,glycan array binding signal (z-score),Gal(a1-6)Glc,0.615
same,glycan array binding signal (z-score),[2],0.979
same,glycan array binding signal (z-score),Gal(b1-4)Glc6S,0.601
same,glycan array binding signal (z-score),[3],0.629
same,glycan array binding signal (z-score),Glc(a1-4)Glc,9.55
same,glycan array binding signal (z-score),Glc(a1-6)Glc(a1-6)Glc,10.2
same,glycan array binding signal (z-score),Glc(b1-4)Glc,3.57
same,glycan array binding signal (z-score),[4],0.188
same,glycan array binding signal (z-score),[5],0.137
same,glycan array binding signal (z-score),[6],1.83
same,glycan array binding signal (z-score),[7],-0.45
same,glycan array binding signal (z-score),[8],-0.187
same,glycan array binding signal (z-score),Neu5Ac(a2-3)GalNAc,-0.452
same,glycan array binding signal (z-score),[9],-0.289
same,glycan array binding signal (z-score),[10],-0.414
same,glycan array binding signal (z-score),[11],-0.377

# Source: the supplement of paper PMC8728848
